We go through 17 compounds from PubChem BioAssay.

SMILES strings stand for the structures. A number with no mark means an inactive call. For some of these results: Results with a measured potency or affinity are listed apart. The source made the active and inactive calls. Unless noted, how the calls were made is not given here.

The nature of assay [1]: antimalarial activity against Dd2 strain (AID 2302;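 active means growth inhibition above 50% at the single 2 µM test dose, taken to imply half-maximal potency below 2 µM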;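 further: 0% = DMSO untreated growth and 100% = chloroquine plus artemisinin killed control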). The conditions noted are these: P. falciparum Dd2 in RBCs, LDH growth readout, 72 h; at 2 µM; active compounds read high.
A short description of assay [2]: HepG2 cytotoxicity, primary screen, cytotoxicity control for P. falciparum antimalarial project, cell-based, ATP luminescence (AID 2303;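 active means inhibition above 50%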;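 further: 0% = DMSO wells and 100% = digitonin-killed cells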). The conditions noted are these: HepG2 viability, 24-48 h, at 10 µM, active compounds read high.
The target of assay [3] is L-lactate dehydrogenase (Plasmodium falciparum (isolate CDC / Honduras)) (UniProt Q27743). Briefly: PfLDH activity inhibition – cell lysate, 3D7 strain, counter-screen for P. falciparum growth inhibition project (AID 2304).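 Further: 0% = vehicle and 100% = reference inhibitor.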 As to conditions: P. falciparum 3D7 crude extract, LDH APAD/NBT absorbance; at 2 µM; active compounds read high. (The purpose of a counterscreen is to sort out artefacts and off-target activity.)

A short description of assay [4]: inhibition of 3D7 malaria parasite growth – strain 3D7 (AID 2306).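 Further: 0% = DMSO wells and 100% = chloroquine plus artemisinin control wells.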 The conditions noted are these: P. falciparum 3D7 erythrocytic growth, LDH absorbance, 72 h; at 2 µM; active compounds read high.
The target in assay [5] is Calcium-dependent protein kinase 1 (Plasmodium falciparum (isolate 3D7)) (UniProt P62344). Briefly: PfCDPK1 kinase inhibitors, biochemical, TCAMS library (AID 1159585; cut-off not given, nearly all actives have IC50 up to about 0.98 µM;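 further: inhibitors leave more ATP so luminescence rises with inhibition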). The conditions noted are these: recombinant PfCDPK1, Kinase-Glo ATP depletion luminescence. Background: In Kinase-Glo more light means more ATP remaining.
The target of assay [6] is Plasmodium falciparum protein kinase 6 (PK6, PF3D7_1337100) (UniProt Q8IDW1). Description: PfPK6 kinase inhibitors, biochemical, TCAMS library (AID 1159586). The conditions noted are these: recombinant PfPK6, Kinase-Glo ATP depletion luminescence.
Assay [7] deals with Protein kinase 7 (PK7), Plasmodium falciparum 3D7 (PF3D7_0213400) (UniProt Q7YTF7). Description: inhibition of Plasmodium PK7 catalytic activity – biochemical, TCAMS antimalarial set, Kinase-Glo luminescence (AID 1159587). The conditions noted are these: recombinant PfPK7, Kinase-Glo ATP depletion luminescence.
Assay [8] concerns the target Calcium-dependent protein kinase 4 (Plasmodium falciparum (isolate 3D7)) (UniProt Q8IBS5). Briefly: PfCDPK4 kinase inhibitors, biochemical, TCAMS library (AID 1159588; cut-off not given, nearly all actives have IC50 up to about 0.91 µM). As to conditions: recombinant PfCDPK4, Kinase-Glo ATP depletion luminescence.

Chain of L-lactate dehydrogenase (Plasmodium falciparum (isolate CDC / Honduras)) (Q27743 whole entry, looked up): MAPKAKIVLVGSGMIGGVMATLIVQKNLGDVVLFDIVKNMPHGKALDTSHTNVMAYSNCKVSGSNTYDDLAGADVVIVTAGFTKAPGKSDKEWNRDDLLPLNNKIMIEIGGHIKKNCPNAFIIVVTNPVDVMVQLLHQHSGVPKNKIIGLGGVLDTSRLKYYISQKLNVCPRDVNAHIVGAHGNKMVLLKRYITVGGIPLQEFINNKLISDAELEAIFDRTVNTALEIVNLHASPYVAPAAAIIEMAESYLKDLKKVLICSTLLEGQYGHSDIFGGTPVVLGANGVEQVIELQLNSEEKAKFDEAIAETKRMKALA
Chain of Plasmodium falciparum protein kinase 6 (PK6, PF3D7_1337100) (Q8IDW1 1-305): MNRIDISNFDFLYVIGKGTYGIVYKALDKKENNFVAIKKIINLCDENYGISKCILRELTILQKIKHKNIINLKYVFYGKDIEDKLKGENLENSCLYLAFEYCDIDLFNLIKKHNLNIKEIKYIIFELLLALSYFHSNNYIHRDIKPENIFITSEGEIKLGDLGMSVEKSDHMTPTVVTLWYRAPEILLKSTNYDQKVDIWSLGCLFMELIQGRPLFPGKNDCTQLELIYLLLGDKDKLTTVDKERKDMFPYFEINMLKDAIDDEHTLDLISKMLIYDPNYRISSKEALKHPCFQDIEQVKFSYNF
Chain of Protein kinase 7 (PK7), Plasmodium falciparum 3D7 (PF3D7_0213400) (Q7YTF7 1-343): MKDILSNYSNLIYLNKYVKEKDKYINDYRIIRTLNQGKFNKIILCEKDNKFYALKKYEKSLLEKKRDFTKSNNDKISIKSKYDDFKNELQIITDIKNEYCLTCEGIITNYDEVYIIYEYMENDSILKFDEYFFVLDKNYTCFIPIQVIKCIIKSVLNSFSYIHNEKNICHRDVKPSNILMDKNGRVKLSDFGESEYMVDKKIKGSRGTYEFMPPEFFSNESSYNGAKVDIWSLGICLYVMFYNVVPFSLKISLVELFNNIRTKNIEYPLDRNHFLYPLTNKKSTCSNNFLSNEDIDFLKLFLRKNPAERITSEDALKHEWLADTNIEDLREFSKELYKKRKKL
Chain of Calcium-dependent protein kinase 4 (Plasmodium falciparum (isolate 3D7)) (Q8IBS5 whole entry, looked up): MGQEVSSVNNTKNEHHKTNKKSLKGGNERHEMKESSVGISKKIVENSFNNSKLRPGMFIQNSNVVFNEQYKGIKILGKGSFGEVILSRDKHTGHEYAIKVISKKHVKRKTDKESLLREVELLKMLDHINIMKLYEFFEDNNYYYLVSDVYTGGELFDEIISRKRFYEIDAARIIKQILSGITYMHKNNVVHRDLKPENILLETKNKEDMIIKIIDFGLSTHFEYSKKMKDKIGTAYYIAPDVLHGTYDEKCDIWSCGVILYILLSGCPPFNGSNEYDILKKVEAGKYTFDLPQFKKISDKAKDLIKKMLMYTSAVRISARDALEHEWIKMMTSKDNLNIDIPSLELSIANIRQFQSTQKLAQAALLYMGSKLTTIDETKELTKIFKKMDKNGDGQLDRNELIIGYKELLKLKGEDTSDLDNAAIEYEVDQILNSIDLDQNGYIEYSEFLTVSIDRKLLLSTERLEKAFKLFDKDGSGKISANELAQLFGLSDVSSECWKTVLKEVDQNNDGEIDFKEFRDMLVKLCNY
Chain of Calcium-dependent protein kinase 1 (Plasmodium falciparum (isolate 3D7)) (P62344 whole entry, looked up): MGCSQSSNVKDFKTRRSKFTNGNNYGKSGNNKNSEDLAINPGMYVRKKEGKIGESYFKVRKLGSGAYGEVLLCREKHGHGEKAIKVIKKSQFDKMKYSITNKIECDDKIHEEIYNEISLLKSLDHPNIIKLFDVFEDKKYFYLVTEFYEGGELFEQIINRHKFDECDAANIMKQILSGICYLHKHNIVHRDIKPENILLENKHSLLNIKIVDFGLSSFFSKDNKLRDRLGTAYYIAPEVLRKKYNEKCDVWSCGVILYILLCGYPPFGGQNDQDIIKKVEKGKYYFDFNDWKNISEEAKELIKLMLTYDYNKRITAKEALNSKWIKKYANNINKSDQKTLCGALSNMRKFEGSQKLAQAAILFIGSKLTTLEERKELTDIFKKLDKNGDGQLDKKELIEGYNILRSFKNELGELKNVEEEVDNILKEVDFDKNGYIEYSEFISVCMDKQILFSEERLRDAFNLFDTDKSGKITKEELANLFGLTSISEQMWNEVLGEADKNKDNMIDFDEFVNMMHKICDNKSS

What is called inhibition is the relative decrease from the control value, in per cent. Regarding `O=C(Nc1cccc(-c2nn3ccccc3c2-c2ccnc(Nc3cccc(F)c3)n2)c1)c1c(F)ccc(F)c1Cl`, the growth inhibition in assay [1] was 38%; in assay [4], 93% (active). Further, the figures for the inhibition in assay [2] and in assay [3] were 41% and 5%, respectively. Moreover, the outcome in assay [5], in assay [6], in assay [7] and in assay [8] was inactive.

On to `CN1CCCN(c2ccnc3cc4c(cc23)N(C(=O)c2ccc(Cl)c(Cl)c2)CC4)CC1`, for which the growth inhibition in assay [1] is 73% (active); in assay [4], 101% (active). The inhibition in assay [2] is 20%; in assay [3] it was 2%. The outcome in assay [5], in assay [6], in assay [7] and in assay [8] was inactive.

As for `O=C(Cc1cnc[nH]1)Nc1cccc(-c2ccc(-c3nc4ccc(C(F)(F)F)cc4[nH]3)cc2)c1`, the values for the growth inhibition in assay [1] and in assay [4] were 99% (active) and 102% (active), respectively. In addition, the inhibition was 10% in assay [2] and -1% in assay [3]. In addition, the outcome in assay [5], in assay [6], in assay [7] and in assay [8] was inactive.

Take `CN(C)Cc1c(O)ccc2[nH]c(-c3ccc(F)cc3F)nc12`: the growth inhibition in assay [1] is 17%; in assay [4] it was 99% (active). The inhibition in assay [2] is 4%; in assay [3] it was -2%. For the same compound, the result in assay [5], in assay [6], in assay [7] and in assay [8] was inactive.

For `N#Cc1ccc(CN2CCC(Oc3ccc(NC(=O)c4cccs4)cc3Cl)C2)cc1` (stereo unspecified), the growth inhibition is 95% (active) in assay [1] and 96% (active) in assay [4]. Moreover, the inhibition was 31% in assay [2] and -2% in assay [3]. The outcome in assay [5], in assay [6], in assay [7] and in assay [8] was inactive.

Take `Cc1cc(CN2CC[C@H](NC(=O)c3ccc(Cl)c(Cl)c3)C2)ccc1OC1CCN(Cc2ccccc2)CC1`: the growth inhibition in assay [1] was 29%; in assay [4] it was 98% (active). Moreover, the values for the inhibition in assay [2] and in assay [3] were 59% (active) and -2%, respectively. For the same compound, the result in assay [5], in assay [6], in assay [7] and in assay [8] was inactive.

In the case of `CC[C@H](C)CNC(=O)c1cncc(-c2ccc(CNC3CCCC3)cc2)c1`, the growth inhibition in assay [1] was 5%; in assay [4], 97% (active). In addition, the inhibition in assay [2] was -25%; in assay [3], 0%. Moreover, the outcome in assay [5], in assay [6], in assay [7] and in assay [8] was inactive.

Take `CN1CCN(CCCN(Cc2ccc(-c3ccc(CNCCc4ccccc4)cc3)cc2)C(=O)c2cccs2)CC1`: the growth inhibition in assay [1] was 78% (active); in assay [4] it was 98% (active). For the same compound, the inhibition in assay [2] was 32%; in assay [3], 3%. The result in assay [5], in assay [6], in assay [7] and in assay [8] was inactive.

Turning to `CN1CCc2cc(I)c(O)cc2C1Cc1ccccc1Cl` (stereo unspecified), the growth inhibition in assay [1] is 96% (active); in assay [4], 98% (active). In addition, the inhibition in assay [2] was -7%; in assay [3], -2%. The outcome in assay [5], in assay [6], in assay [7] and in assay [8] was inactive.

As for `COc1ccc(Nc2ncc3c(-c4cccc(NC(=O)Cc5ccncc5)c4)c[nH]c3n2)cc1OC`, the growth inhibition was 87% (active) in assay [1] and 99% (active) in assay [4]. Besides, the inhibition is 23% in assay [2] and 1% in assay [3]. For the same compound, the outcome in assay [5], in assay [6], in assay [7] and in assay [8] was inactive.

Consider `Cc1ccc2cc(C3NC(=O)c4ccccc4N3)c(Cl)nc2c1` (stereo unspecified), for which the growth inhibition is 38% in assay [1] and 91% (active) in assay [4]. Moreover, the inhibition was -6% in assay [2] and 1% in assay [3]. Also, the outcome in assay [5], in assay [6], in assay [7] and in assay [8] was inactive.

For `CCN(CCNC(=O)Cn1c(C)cc2cc([N+](=O)[O-])ccc21)c1cccc(C)c1`, the growth inhibition is 95% (active) in assay [1] and 97% (active) in assay [4]. In addition, the inhibition in assay [2] is -3%; in assay [3], 6%. For the same compound, the result in assay [5], in assay [6], in assay [7] and in assay [8] was inactive.

On to `CC(Oc1ccc(Cl)cc1)C(=O)NCCC1CCN(CCCCCNC(=O)/C=C/c2ccc(Cl)c(Cl)c2)CC1` (stereo unspecified), for which the growth inhibition in assay [1] was 20%; in assay [4], 89% (active). In addition, the inhibition is 48% in assay [2] and -5% in assay [3]. Moreover, the outcome in assay [5], in assay [6], in assay [7] and in assay [8] was inactive.

On to `CCCCCN1CCCC1CNS(=O)(=O)c1cccc(C(=O)Nc2cccc(C(F)(F)F)c2)c1` (stereo unspecified), for which the results for the growth inhibition in assay [1] and in assay [4] were 12% and 96% (active), respectively. The inhibition is 15% in assay [2] and 4% in assay [3]. Moreover, the outcome in assay [5], in assay [6], in assay [7] and in assay [8] was inactive.

Consider `COc1ccc(OC(C)CNC(=O)c2cc([N+](=O)[O-])ccc2-c2ccc(OC)cc2)cc1` (stereo unspecified), for which the growth inhibition in assay [1] is 44%; in assay [4] it was 92% (active). The results for the inhibition in assay [2] and in assay [3] were 18% and 3%, respectively. Further, the outcome in assay [5], in assay [6], in assay [7] and in assay [8] was inactive.

With `CCN(CC)c1ccc(NC(=S)NC2CCN(CCCCCNC(=O)/C=C/c3ccc(Cl)c(Cl)c3)CC2)cc1`, the growth inhibition in assay [1] is 58% (active); in assay [4], 100% (active). The inhibition is 16% in assay [2] and 3% in assay [3]. Besides, the outcome in assay [5], in assay [6], in assay [7] and in assay [8] was inactive.

Regarding `COC(=O)C(c1ccc(NC(=O)[C@H](CC(C)C)NC(=O)OC(C)(C)C)cc1)c1ccc(NC(=O)[C@H](CC(C)C)NC(=O)OC(C)(C)C)cc1`, the growth inhibition is 42% in assay [1] and 94% (active) in assay [4]. Also, the inhibition in assay [2] was 0%; in assay [3] it was 2%. The outcome in assay [5], in assay [6], in assay [7] and in assay [8] was inactive.
